Rab9 promoter act: Rab9 promoter activation; Huh7 Rab9 promoter-luciferase reporter, luminescence, 24 h; Potency, µM (doses to about 9.22 µM), for the others: at the highest dose activation, negative = inhibition, actives largely listed as activators; 2.8% of 320,000 active; AID 485297; note: % of control where 0% means no effect; nearly all actives have a fitted effect of over 60% in size
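Quantitative HTS format; Huh7 Rab9-luciferase reporter cells (1500/well) receive compound 2 h post-plating, incubate 24 h at 37 °C, then get luciferase reagent for 10 min before luminescence reading.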
SMN2 splice enh: enhancers of SMN2 splice variant expression; 2.8% of 210,000 active; HEK293 SMN2-luciferase splicing reporter, luminescence, 30-36 h; Potency, µM (top dose mostly 46.1 µM), for the others: top-dose activity change, positive = activation, hits mostly activators; note: % of control where 0% means no effect; nearly all actives have a fitted effect of over 55% in size
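HEK293 cells carry an SMN2 […]–luciferase reporter in which exon 7 inclusion puts luciferase in frame. Cells were plated 10-12 h before compound addition, then incubated 30-36 h at 37C. ONE-Glo luminescence was read; sodium butyrate at 4.5 mM final served as control.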
KinaseGlo FLuc: blocks Kinase-Glo luciferase, a counter-screen artifact; Kinase-Glo luciferase, ATP luminescence, 8 min; Potency, µM (titrated, usually from 38.3 µM), inactives show at the top dose activity change, negative = inhibition, usual class: inhibitors; Q27757; 0.28% of 200,000 active; note: % is set by controls: 0 for no effect and ±100 for the full control effect; nearly all actives have a fitted effect of over 60% in size
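Substrate mix (final 50 mM imidazole pH 7.2, 50 mM KCl, 7 mM MgCl2, 10 uM ATP, 0.01% Tween 20, 0.05% BSA) plus pin-tool compound, then Kinase-Glo detection mix; 8 min ambient, luminescence read.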
FLuc modulator: counter-screen for miR-21 project: firefly luciferase inhibitors or activators; 6.9% of 360,000 active; purified FLuc, Km substrates, luminescence inhibition; P08659; Potency, µM (top dose mostly 57.5 µM), for the others: top-dose activity change, negative = inhibition, usual class: inhibitors;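 note: plate controls were vehicle for no effect and reference inhibitor for full effect; nearly all actives have a fitted effect of over 55% in size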
Target sequence (P08659 whole entry, looked up): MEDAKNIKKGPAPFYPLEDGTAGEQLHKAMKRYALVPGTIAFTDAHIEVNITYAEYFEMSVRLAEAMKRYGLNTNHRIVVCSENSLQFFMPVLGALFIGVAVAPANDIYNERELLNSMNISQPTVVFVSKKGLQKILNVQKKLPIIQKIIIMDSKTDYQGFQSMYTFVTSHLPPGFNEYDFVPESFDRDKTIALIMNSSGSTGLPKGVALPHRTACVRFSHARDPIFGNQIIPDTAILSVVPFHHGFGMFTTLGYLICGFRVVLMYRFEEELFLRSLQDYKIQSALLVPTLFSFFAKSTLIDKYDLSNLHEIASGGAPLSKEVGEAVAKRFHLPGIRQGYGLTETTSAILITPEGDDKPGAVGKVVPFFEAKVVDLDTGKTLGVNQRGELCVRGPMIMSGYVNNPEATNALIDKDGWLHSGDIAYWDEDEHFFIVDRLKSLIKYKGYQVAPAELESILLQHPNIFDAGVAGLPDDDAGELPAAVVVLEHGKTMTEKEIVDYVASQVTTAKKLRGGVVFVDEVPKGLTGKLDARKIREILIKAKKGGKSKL
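Purified P. pyralis luciferase, 10 nM final, with Km-level 10 uM D-luciferin and 10 uM ATP in 50 mM Tris acetate pH 7.5, 10 mM Mg acetate, 0.01% Tween-20, 0.05% BSA; 6-point qHTS titration about 60 µM downward; luminescence read.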
ELG1 genotoxic: induces genotoxicity in HEK293T cells with luciferase-tagged ELG1. Potency, µM (top dose mostly 46 µM), for the others: at the top dose activity change, positive = activation, most hits filed as activators. AID 504466. HEK293T ELG1-luciferase reporter, luminescence, 16 h. 1.3% of 330,000 active; note: % of control where 0% means no effect; nearly all actives have a fitted effect of over 60% in size
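Reporter readout depends on ELG1 protein level, which increases with genetic stress. After 16 hr compound exposure at 37 °C, luciferase activity was quantified using ONE-Glo.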
NPC1 prom act: NPC1 promoter activation | Huh7 NPC1 promoter luciferase reporter, 24 h | Potency, µM (titrated, usually from 9.22 µM), for inactives: at the highest dose activation, most hits filed as activators | 2.4% of 320,000 active | AID 485313; note: % of control where 0% means no effect; nearly all actives have a fitted effect of over 60% in size
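Compounds in DMSO were transferred onto Huh7 NPC1-luciferase reporter cells pre-incubated 2 h; after 24 h at 37 °C, Amplite reagent was dispensed and luminescence recorded 10 min later.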
* hit, by the source's call; ? = inconclusive; · = not tested or not shown; [ ] = another dose, or the depositor's remark. This is a sample that favours compounds with a hit; in the whole collection about 7.3% have one here. Calls come from the whole dose curve; as a rule, active = well fitted curve in the direction sought with a large enough effect; inconclusive = small, poorly fitted or top-dose-only effect, or another doubt; inactive = no such curve, though single readings can be large; an effect the other way counts as inactive or inconclusive. Potency is the fitted concentration of half-maximal effect.

SMILES	Rab9 promoter act	SMN2 splice enh	KinaseGlo FLuc	FLuc modulator	ELG1 genotoxic	NPC1 prom act
CC(C)C(=O)Nc1ccc(C(=O)Nc2nnc(C(C)(C)C)s2)cc1	-1.7%	11.6%	1.5%	-7.1%	0.6%	-2.6%
COc1ccc(-c2cccc(NS(=O)(=O)c3cc([N+](=O)[O-])ccc3Cl)c2)nn1	1.9%	·	·	-15.1%	-0.5%	0.3%
Cc1nc(C)c(C(=O)N/N=C/c2cn(C)c3ccccc23)s1	8.0%	-3.6%	-2.7%	16.9µM*	1.1%	-2.5%
O=C1c2ccccc2C2NC(=O)C3(CCCCC3)N12 (stereo not drawn)	-2.2%	5.1%	-0.4%	5.0%	1.3%	-1.7%
O=C(NCc1cn2ccccc2n1)c1ccco1	2.9%	14.9%	-3.7%	-5.4%	23.4%	6.6%
COc1ccc(/C(C)=N/Nc2nccnc2Cl)cc1	1.78µM*	·	·	7.57µM*	?	?
Clc1ccc(CN2CCc3nc(Nc4ccc5c(c4)OCCO5)ncc3C2)cc1	·	·	·	-20.0%	·	·
Cc1ccc2nc(-c3ccc(NC(=O)CCS(=O)(=O)c4ccccc4)cc3)sc2c1	0.316µM*	·	2.8%	10.7µM*	?	0.562µM*
CC1CCCN(C(=O)CSc2nnc(-c3c[nH]c4ccccc34)o2)C1 (stereo not drawn)	8.3%	-10.7%	2.3%	?	10.5%	1.5%
N#CC(=C1CCCC1)c1nc(-c2ccccc2)cs1	?	15.8µM*	-7.9%	1.35µM*	?	3.16µM*
COc1ccc(/C(N)=N/OC(=O)CSc2ccccc2)cc1OC	17.5%	12.3%	-1.8%	23.9µM*	18.4µM*	27.4%
CCOC(=O)c1ccc(OS(=O)(=O)c2ccccc2)c(OC)c1	2.82µM*	11.2µM*	0.4%	7.57µM*	?	2.82µM*
O=C(NCCCl)c1ccc(OCc2ccccc2)cc1Cl	1.58µM*	12.6µM*	-2.0%	?	11.6%	?
O=C(O)c1cccc(N=NN2CCOCC2)c1	?	?	-1.7%	?	9.3%	29.6%
O=C(/C=C/c1cccc(Cl)c1)c1nc2ccccc2[nH]1	0.6%	-100.1%	-15.0%	2.69µM*	24.2%	-1.7%
CCN(CC)S(=O)(=O)c1ccc(N2CCOCC2)c(NC(=O)c2cc(=O)[nH]c3ccccc23)c1	1.7%	-1.5%	-0.5%	2.2%	-13.0%	-2.4%
Cc1cc(-c2ccccc2)nc(N/N=C/c2ccc(O)cc2)n1	-0.5%	·	·	1.51µM*	-2.3%	11.7%
O=C(O)c1ccc2ncsc2c1	3.55µM*	·	·	?	14.2%	?
Cc1cccc(C(=O)Nc2cccc(-c3cnc4ccccc4n3)c2)c1	-4.1%	11.3%	7.6%	1.8%	4.2%	2.6%
COc1ccc(/C=N/Nc2cc(C)nc(-n3nc(C)cc3C)n2)cc1	-14.8%	-114.4%	-0.5%	16.9µM*	-10.0%	-3.1%
CCC(=O)Nc1cccc(NC(=S)NC(=O)c2ccccc2)c1	?	11.2µM*	0.5%	15.1µM*	16.1%	2.82µM*
COc1ccc(OC)c(-c2csc(NC(=O)Cc3cc(OC)c(OC)c(OC)c3)n2)c1	-3.5%	·	·	3.7%	-21.0%	-7.8%
Cc1cccc(C(=O)N2CCCC(c3nc(-c4ccc(C)o4)no3)C2)c1 (stereo not drawn)	3.98µM*	·	·	?	9.2%	?
Cc1ccc(/C=C2\SC(N3CCCC3)=NC2=O)cc1	16.6%	-12.4%	-0.2%	?	14.5%	12.4%
CNc1nc(SC)n(C)c(=O)c1N=O	-0.8%	·	·	-1.6%	15.2%	-0.8%
SMILES	Rab9 promoter act	SMN2 splice enh	KinaseGlo FLuc	FLuc modulator	ELG1 genotoxic	NPC1 prom act
Cc1cccnc1Nc1nc(-c2ccc(F)cc2)cs1	2.82µM*	·	·	2.69µM*	13µM*	1.41µM*
Cc1cc(Cl)ccc1OCC(=O)NC(=S)Nc1ccc(Cl)cn1	-3.3%	·	·	3.6%	9.2%	-1.6%
O=C(NCc1cccnc1)/C(=C/c1ccc(-c2cccc(Cl)c2)o1)S(=O)(=O)c1ccccc1	-27.4%	-99.3%	5.0%	2.0%	-22.1%	-29.3%
Cc1ccc2c(Cl)c(C(=O)NCC(c3ccco3)N3CCCC3)sc2c1 (stereo not drawn)	-1.0%	·	·	?	-0.1%	26.0%
CNC(=O)CCc1nc(-c2ccc(C(C)(C)C)cc2)no1	13.2%	-16.6%	-2.6%	4.78µM*	14.7%	?
O=C(CSc1nc2c([nH]c3ccccc32)c(=O)n1-c1cccc(Cl)c1)NCc1ccccc1	·	·	·	-3.9%	·	·

Screens: PubChem, National Center for Advancing Translational Sciences (NCATS)
